This note sets out measurements from PubChem BioAssay (NCATS).

Assay [1] concerns the target Lysosomal acid glucosylceramidase (Homo sapiens) (UniProt P04062). Briefly: Glucocerebrosidase-p2 (AID 348; in the data active = potency below about 10 µM; also: potency is read from the fitted curve at half-maximal effect). The note with it: purified GBA, blue fluorogenic substrate, 40 min. The method in brief: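 Normal human glucocerebrosidase (0.2 nM) with blue fluorogenic substrate (80 uM final) in citrate/phosphate pH 5.9 with 10mM sodium taurocholate, 0.01% tween-20; 40 min RT, NaOH/glycine stop; fluorescence Ex 365/Em 440; AC50 from a titration from 0.6 nM upwards.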

The nature of assay [2]: AP1 Signaling Pathway (AID 357; active = well fitted curve in either direction with a large enough effect, not every such curve was filed as active;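 also: ME-180 reporter cells stimulated with EGF at its EC50 level; % is scaled to controls: 0 for no effect and ±100 for the full control effect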). The note with it: ME-180 AP-1-bla reporter, EGF-induced, beta-lactamase ratio, 5 h; at 7.69 µM (top of the series) unless noted. The method in brief:
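Titration-series screen for positive or negative modulators of EC50 EGF-induced signaling in ME-180 cells carrying an AP-1-driven beta-lactamase reporter. After 5 hours at 37 degrees Celsius, CCF4 460nm/530nm emission ratio gave %Activity; AC50 values derived.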

Assay [3] has as its target Cytochrome P450 1A2 (Homo sapiens) (UniProt P05177). As to the kind of experiment: p450-cyp1a2 (AID 410; calls by dose curve; also: potency is read from the fitted curve at half-maximal effect). To be noted: recombinant CYP1A2, luciferin-ME demethylation, luminescence; series mostly up to 57 µM. The method in brief:
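20nM CYP1A2, 100uM Luciferin-ME (=Km), 100mM KPO4; cpd 10 min RT; +NADPH regen, 60 min RT; stop/detect 20 min; luminescence. Normalized to furafylline 57 uM = full inhibition.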

The nature of assay [4]: NFAT Signaling Pathway (AID 444; active = well fitted curve in either direction with a large enough effect, not every such curve was filed as active;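 also: carbachol stimulus at about its EC50 of 1 µM final; % is scaled to controls: 0 for no effect and ±100 for the full control effect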). To be noted: Jurkat NFAT-bla M1, carbachol, beta-lactamase ratio, 5 h; at 7.69 µM (top of the series) unless noted. A digest of the protocol:
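Jurkat cells with NFAT-driven β-lactamase reporter and co-expressed M1 receptor, stimulated with carbachol (final 1 uM, ~EC50), compound titration, 5 h at 37 °C. CCF4 loaded 1 h at RT; 460/530 nm ratio gave %activity and AC50.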

The nature of assay [5]: Stat Signaling Pathway (AID 446; active = well fitted curve in either direction with a large enough effect, not every such curve was filed as active;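 also: ME-180 cervical cancer cells given 40 pM IL-6 alongside compound; SIE-controlled beta-lactamase reporter measured as 460/530 nm FRET emission ratio; % is scaled to controls: 0 for no effect and ±100 for the full control effect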). The note with it: ME-180 SIE beta-lactamase reporter, IL-6 stimulated, 5 h; at 7.69 µM (top of the series) unless noted. A digest of the protocol:
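Overnight-plated ME-180 cells bearing a STAT Inducible Element beta-lactamase reporter; 5 h co-exposure to compound and 40 pM IL-6; values normalized to 300 pM IL-6 and 125 nM JAK inhibitor controls.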

In assay [6] the target is Glucocorticoid receptor (Homo sapiens) (UniProt P04150). Briefly: GR-GFP Redistribution (AID 450;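 active = compounds whose dose series gives a full or clear partial fitted curve of increased nuclear translocation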; also: potency is read from the fitted curve at half-maximal effect). To be noted: U2OS GR-GFP nuclear translocation, laser cytometry, 2 h.
Glucocorticoid receptor (Homo sapiens), sequence (P04150 whole entry, looked up): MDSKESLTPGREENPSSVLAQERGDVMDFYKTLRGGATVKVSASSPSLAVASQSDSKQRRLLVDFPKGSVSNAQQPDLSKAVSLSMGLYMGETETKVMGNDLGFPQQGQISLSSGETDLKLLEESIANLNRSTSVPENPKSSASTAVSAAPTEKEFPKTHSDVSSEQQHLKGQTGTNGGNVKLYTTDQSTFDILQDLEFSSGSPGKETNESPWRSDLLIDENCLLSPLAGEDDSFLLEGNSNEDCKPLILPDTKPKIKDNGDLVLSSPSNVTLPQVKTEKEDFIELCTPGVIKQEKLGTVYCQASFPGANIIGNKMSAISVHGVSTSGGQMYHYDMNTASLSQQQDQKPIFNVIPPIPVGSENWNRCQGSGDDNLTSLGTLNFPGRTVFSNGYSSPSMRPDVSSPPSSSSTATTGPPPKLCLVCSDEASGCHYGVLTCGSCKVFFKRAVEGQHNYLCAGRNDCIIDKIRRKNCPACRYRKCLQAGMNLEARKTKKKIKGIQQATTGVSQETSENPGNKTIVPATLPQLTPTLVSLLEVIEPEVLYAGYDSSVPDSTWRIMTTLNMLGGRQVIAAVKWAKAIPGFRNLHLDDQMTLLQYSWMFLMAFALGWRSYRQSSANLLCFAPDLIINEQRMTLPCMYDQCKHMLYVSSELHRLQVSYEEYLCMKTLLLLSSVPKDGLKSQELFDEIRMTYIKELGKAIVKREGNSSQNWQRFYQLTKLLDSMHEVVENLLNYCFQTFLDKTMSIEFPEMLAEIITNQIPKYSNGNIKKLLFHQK
Assay [7] has the same target. As to the kind of experiment: GR-EFC Redistribution (AID 451; calls by dose curve; also: potency is read from the fitted curve at half-maximal effect). The note with it: CHO-K1 GR-EFC translocation, beta-gal luminescence, 2 h. The method in brief:
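CHO-K1 cells expressing nuclear EA and GR-ED fragments of b-gal; compounds titrated up to 46 uM final, 2 h at 37 C. GR nuclear translocation read as complemented b-gal luminescence after 1 h RT detection.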

In assay [8] the target is Mitogen-activated protein kinase 10 (Mus musculus) (UniProt Q61831). Briefly: JNK3 AlphaScreen Assay (AID 530; active = well fitted curve in either direction with a large enough effect, not every such curve was filed as active;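 also: kinase came from lysate of stimulated human HepG2 cells; signal reports phosphorylation of biotinylated GST-cJun 1-79 at Ser73 with 10 µM ATP; % is scaled to controls: 0 for no effect and ±100 for the full control effect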). The note with it: JNK3 lysate, c-Jun phosphorylation; series mostly up to 57.1 µM. A digest of the protocol:
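HepG2 lysate (IL-1b/TNFa pre-activated) + biotin-GST-cJun 1-79 + anti-pSer73 cJun; cpd titration, 15 min RT; ATP 10 uM start; Tris pH 7.6, MgCl2, DTT, vanadate; beads in EDTA buffer; AlphaScreen.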
(In general: In Alpha technology, singlet oxygen from a donor bead excites a nearby acceptor bead.)

The target of assay [9] is 3',5'-cyclic-AMP phosphodiesterase 4B (Homo sapiens) (UniProt Q07343). As to the kind of experiment: qHTS Assay for Inhibitors of PDE-IV (AID 607; active = well fitted activation curve with a large enough effect in the main read-out, with a control signal flat, not every such curve was filed as active; also: % of control where 0% means no effect). To be noted: HEK293 ACTOne CNG channel cells, membrane potential fluorescence; series mostly up to 22.9 µM. A digest of the protocol: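 Live HEK293 cells with a modified cyclic nucleotide-gated (CNG) channel report intracellular cAMP via membrane-potential dye fluorescence (ex 535/em 590 nm). Endogenous PDE-IV was targeted. Compounds were tested at up to 22.9 uM final; RO 20-1724 100 uM served as control.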
3',5'-cyclic-AMP phosphodiesterase 4B (Homo sapiens), sequence (Q07343 whole entry, looked up): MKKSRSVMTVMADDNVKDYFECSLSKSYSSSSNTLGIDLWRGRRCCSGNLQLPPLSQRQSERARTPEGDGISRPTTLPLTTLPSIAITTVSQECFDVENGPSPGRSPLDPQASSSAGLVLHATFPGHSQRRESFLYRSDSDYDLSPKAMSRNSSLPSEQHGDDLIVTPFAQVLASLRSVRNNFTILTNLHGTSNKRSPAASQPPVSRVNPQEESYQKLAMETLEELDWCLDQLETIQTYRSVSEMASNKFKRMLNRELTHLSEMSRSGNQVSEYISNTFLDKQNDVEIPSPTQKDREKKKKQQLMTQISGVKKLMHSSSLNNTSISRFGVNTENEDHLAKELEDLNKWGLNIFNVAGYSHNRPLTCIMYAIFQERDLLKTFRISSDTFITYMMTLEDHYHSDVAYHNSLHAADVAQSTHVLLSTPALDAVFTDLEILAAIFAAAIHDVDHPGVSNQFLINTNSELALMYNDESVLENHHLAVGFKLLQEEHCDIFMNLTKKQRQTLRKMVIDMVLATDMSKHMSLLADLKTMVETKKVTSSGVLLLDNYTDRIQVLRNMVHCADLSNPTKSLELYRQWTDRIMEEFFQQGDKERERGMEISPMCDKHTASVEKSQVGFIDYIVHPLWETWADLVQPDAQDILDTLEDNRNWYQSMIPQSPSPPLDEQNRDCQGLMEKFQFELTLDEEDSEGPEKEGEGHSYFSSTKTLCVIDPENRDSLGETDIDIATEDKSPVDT
Background: In qHTS, concentration-response curves come from the screen itself.

Assay [10] deals with Cytochrome P450 3A4 (Homo sapiens) (UniProt P08684). As to the kind of experiment: qHTS Assay for Inhibitors and Substrates of Cytochrome P450 3A4 (AID 884). Also: potency is read from the fitted curve at half-maximal effect; nearly all actives have a fitted effect of over 50% in size. The note with it: recombinant CYP3A4, Luciferin-PPXE luminescence; series mostly up to 57.1 µM. The method in brief:
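Luminescent readout of luciferin produced by CYP3A4 (20 nM) dealkylation of Luciferin-PPXE, 25 uM (its KM). NADPH-driven reaction ran 60 min at RT after 10 min compound preincubation; data scaled to 57 uM ketoconazole as 100% inhibition.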

Assay [11] has the same target. Briefly: qHTS Assay for Activators of Cytochrome P450 3A4 (AID 885). Also: nearly all actives have a fitted effect of over 65% in size. The note with it: recombinant CYP3A4, Luciferin-PPXE luminescence, 60 min; series mostly up to 57.1 µM. The method in brief: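 Using 20nM recombinant human CYP3A4 in potassium phosphate (200mM), substrate Luciferin-PPXE at 25uM, luminescent luciferin detection followed a 60-min RT NADPH reaction; data scaled to 57 uM ketoconazole.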

Assay [12] is described as follows: qHTS Assay for Identification of Small Molecule Agonists for Hypoxia Response Element Signaling Pathway (AID 914; active = well fitted activation curve with a large enough effect in the signal ratio, with a control signal flat, not every such curve was filed as active; the % refers to the signal ratio; also: % of control where 0% means no effect). The note with it: ME-180 (cervical carcinoma) HRE-bla reporter, beta-lactamase ratio, CoCl2, 17 h; activation: stronger effect = higher value. The method in brief: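 HRE-bla ME-180 cells with beta-lactamase reporter under hypoxia response element, compounds with EC50 CoCl2 for 17 hours at 37 C. CCF4 substrate, 460nm/530nm emission ratio gave %Activity; AC50 from titration series.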

The nature of assay [13]: qHTS Assay for Lipid Storage Modulators (AID 1519; calls by dose curve). To be noted: Drosophila S3 cells, BODIPY lipid droplet/cell ratio, laser cytometry, cells loaded with oleic acid; for activity change, negative = inhibition: at 57.5 µM (top of the series). A digest of the protocol:
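Cells seeded at 5,000 per well were treated with compounds over a concentration series and loaded with oleic acid (400 uM, as added). Lipid droplet fluorescence (488 nm excitation, 500-530 nm channel) was read by laser-scanning cytometry and normalized to 20 uM Triacsin C.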

In assay [14] the target is Dual specificity protein kinase CLK4 (Homo sapiens) (UniProt Q9HAZ1). As to the kind of experiment: qHTS Assay for Inhibitors of CDC-like Kinase 4 (Kinase-Glo Assay) (AID 1770). Also: % is scaled to controls: 0 for no effect and ±100 for the full control effect; nearly all actives have a fitted effect of over 65% in size. The note with it: recombinant Clk4, Kinase-Glo ATP depletion luminescence; series mostly up to 66.7 µM. A digest of the protocol: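 Clk4 25 nM, RS peptide 100 uM, ATP 1 uM, pH 7.5 Tris, 10 mM MgCl2, 2.5 mM DTT; 4.5 h RT; ATP depletion read by Kinase-Glo luminescence.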
Dual specificity protein kinase CLK4 (Homo sapiens), sequence (Q9HAZ1 whole entry, looked up): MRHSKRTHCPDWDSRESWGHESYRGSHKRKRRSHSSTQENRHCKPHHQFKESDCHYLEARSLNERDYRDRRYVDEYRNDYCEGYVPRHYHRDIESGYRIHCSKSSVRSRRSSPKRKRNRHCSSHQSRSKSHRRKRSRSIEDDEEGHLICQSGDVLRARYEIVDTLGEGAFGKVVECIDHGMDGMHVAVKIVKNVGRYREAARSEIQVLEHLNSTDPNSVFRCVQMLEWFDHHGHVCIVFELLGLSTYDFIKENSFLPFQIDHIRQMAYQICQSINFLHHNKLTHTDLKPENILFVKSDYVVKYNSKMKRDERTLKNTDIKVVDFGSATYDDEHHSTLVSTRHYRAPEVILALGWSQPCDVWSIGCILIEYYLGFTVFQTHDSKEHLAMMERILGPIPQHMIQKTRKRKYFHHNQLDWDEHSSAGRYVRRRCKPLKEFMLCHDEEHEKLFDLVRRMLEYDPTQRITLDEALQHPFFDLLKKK

For assay [15] the target is unchanged. Briefly: qHTS Assay for Inhibitors of CDC-like Kinase 4 (ADP-Glo Assay) (AID 1771). Also: % is scaled to controls: 0 for no effect and ±100 for the full control effect; nearly all actives have a fitted effect of over 70% in size. The note with it: recombinant CLK4, ADP-Glo luminescence; series mostly up to 80 µM. The method in brief: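 25 nM Clk4, 100 uM RS peptide, 1 uM ATP (final); 2 mM MgCl2, 0.5 mM EGTA, 2.5 mM DTT, 0.01% Triton X-100; 1 hr RT. ADP-Glo readout: ATP depletion 45 min, conversion/luciferase 30 min, luminescence.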

Assay [16] has the same target. As to the kind of experiment: qHTS Assay for Inhibitors of CDC-like Kinase 4 (ADP-FP Assay) (AID 1795).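 Also: recombinant human CLK4 phosphorylating RS repeat peptide at 1 µM ATP; % is scaled to controls: 0 for no effect and ±100 for the full control effect; nearly all actives have a fitted effect of over 60% in size.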 The note with it: Transcreener ADP fluorescence polarization; series mostly up to 50 µM. The method in brief:
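Kinase activity was followed as ADP output, converted from fluorescence polarization with a calibration curve. Reactions ran one hour at low ATP (1 uM) with RS peptide substrate.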

The target of assay [17] is Ubiquitin carboxyl-terminal hydrolase 1 (Homo sapiens) (UniProt O94782). Briefly: Inhibitors of USP1/UAF1: Pilot qHTS (AID 504865).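 Also: rhodamine fluorescence freed from ubiquitin-rhodamine substrate followed over time; top concentration of the series differs between compounds; % is scaled to controls: 0 for no effect and ±100 for the full control effect; nearly all actives have a fitted effect of over 35% in size.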 The note with it: purified USP1/UAF1, Ub-rhodamine cleavage fluorescence; series mostly up to 54.9 µM. A digest of the protocol: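 Enzyme-free wells gave the negative control, while test wells held 1nM USP1/UAF1 preincubated with compound for 15 min at room temperature. Ub-Rho at 150nM final started the reaction, and fluorescence at 480/540 nm was recorded kinetically.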
Ubiquitin carboxyl-terminal hydrolase 1 (Homo sapiens), sequence (O94782 whole entry, looked up): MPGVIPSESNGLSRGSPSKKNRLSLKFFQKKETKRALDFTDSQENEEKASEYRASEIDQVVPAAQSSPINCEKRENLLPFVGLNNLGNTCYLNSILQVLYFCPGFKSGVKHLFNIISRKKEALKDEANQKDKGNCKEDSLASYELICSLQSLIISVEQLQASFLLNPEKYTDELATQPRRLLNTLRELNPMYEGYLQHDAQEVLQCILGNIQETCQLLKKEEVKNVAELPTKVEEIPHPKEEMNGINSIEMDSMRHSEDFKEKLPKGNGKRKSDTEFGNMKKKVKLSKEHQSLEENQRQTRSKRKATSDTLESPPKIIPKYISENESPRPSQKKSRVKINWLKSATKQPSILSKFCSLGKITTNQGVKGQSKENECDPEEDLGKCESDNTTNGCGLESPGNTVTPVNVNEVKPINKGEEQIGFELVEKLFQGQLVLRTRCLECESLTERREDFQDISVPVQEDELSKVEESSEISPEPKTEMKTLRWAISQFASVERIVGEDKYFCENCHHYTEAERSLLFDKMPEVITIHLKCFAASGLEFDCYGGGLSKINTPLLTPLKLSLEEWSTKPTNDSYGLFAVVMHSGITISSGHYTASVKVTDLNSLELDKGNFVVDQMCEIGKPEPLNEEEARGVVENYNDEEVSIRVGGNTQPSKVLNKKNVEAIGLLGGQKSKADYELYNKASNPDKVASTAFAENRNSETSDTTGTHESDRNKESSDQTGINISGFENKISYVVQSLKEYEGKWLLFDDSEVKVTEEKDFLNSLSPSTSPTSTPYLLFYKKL

Assay [18] can be described thus: Primary qHTS for small molecule stabilizers of the endoplasmic reticulum resident proteome: Secreted ER Calcium Modulated Protein (SERCaMP) assay (AID 1508630). Also: % is scaled to controls: 0 for no effect and ±100 for the full control effect. The note with it: SH-SY5Y GLuc-SERCaMP (Gaussia luciferase released on ER calcium loss) secretion, thapsigargin, luminescence; series mostly up to 38.4 µM. The method in brief:
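The SH-SY5Y reporter protocol was run at 3 concentrations up to 38.3 uM (primary) or 11 concentrations (follow-up): 16 h compound, 100 nM thapsigargin for 4 h, then extracellular luciferase luminescence.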

The mark [19] stands for this setting: measured here: cell count channel max response.
[20] abbreviates: measured here: lipid channel max response.

Results filed as inconclusive are left out. Active and inactive are the calls of the source. Unless noted, calls follow the shape of the dose curve; as a rule, active = well fitted curve in the direction sought with a large enough effect; inconclusive = small, poorly fitted or top-dose-only effect, or another doubt; inactive = no such curve, though single readings can be large; an effect the other way counts as inactive or inconclusive. A value given as a limit tells only on which side of the number the result lay.

Cytochrome P450 3A4 (Homo sapiens), sequence (P08684 whole entry, looked up): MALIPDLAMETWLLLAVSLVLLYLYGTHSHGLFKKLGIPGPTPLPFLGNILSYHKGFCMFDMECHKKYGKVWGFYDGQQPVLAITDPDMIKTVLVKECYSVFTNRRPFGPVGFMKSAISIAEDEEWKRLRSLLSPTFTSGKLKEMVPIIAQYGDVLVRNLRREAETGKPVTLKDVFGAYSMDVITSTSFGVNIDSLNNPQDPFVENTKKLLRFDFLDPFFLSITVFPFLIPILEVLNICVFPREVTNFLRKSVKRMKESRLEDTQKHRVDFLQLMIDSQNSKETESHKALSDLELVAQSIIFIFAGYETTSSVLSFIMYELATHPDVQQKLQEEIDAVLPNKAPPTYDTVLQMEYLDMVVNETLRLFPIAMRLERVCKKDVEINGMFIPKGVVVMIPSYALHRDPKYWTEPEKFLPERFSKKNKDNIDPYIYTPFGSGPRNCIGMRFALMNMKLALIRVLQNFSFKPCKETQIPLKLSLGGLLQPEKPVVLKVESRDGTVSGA
Cytochrome P450 1A2 (Homo sapiens), sequence (P05177 whole entry, looked up): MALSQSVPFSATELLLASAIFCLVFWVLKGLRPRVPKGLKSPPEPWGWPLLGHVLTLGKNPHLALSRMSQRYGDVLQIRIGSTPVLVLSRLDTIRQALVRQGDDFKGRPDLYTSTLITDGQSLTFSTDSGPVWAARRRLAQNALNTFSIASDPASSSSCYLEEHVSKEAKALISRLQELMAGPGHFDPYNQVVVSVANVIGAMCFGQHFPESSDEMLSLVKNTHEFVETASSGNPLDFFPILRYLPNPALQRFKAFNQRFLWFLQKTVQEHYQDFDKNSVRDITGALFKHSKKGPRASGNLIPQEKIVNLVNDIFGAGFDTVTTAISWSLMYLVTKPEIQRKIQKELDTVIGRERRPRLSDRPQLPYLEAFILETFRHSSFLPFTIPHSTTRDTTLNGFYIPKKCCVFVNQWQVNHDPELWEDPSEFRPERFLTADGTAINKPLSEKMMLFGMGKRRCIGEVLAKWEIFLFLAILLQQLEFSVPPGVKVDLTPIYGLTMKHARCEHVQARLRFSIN
Lysosomal acid glucosylceramidase (Homo sapiens), sequence (P04062 whole entry, looked up): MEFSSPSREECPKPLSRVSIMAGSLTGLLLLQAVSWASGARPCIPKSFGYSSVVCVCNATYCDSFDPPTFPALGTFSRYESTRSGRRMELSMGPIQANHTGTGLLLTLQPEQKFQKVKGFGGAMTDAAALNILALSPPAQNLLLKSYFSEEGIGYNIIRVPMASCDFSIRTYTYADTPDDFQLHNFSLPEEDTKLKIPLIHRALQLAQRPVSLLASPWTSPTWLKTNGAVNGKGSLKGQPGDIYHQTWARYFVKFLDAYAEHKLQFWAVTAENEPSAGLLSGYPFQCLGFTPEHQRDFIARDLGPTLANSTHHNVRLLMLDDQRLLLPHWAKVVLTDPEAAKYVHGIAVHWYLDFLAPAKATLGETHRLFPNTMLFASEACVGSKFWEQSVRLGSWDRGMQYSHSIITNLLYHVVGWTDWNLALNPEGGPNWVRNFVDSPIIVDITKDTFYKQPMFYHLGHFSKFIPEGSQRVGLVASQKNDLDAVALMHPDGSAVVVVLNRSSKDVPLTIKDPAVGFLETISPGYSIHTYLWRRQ

On to `Cc1noc(C)c1-c1cncnc1NCc1ccccc1`, for which the Potency in assay [1] was > 11.4 µM (inactive); in assay [3] it was 25.1 µM (active); in assay [6] it was > 46 µM (inactive); in assay [7], > 46 µM (inactive); in [10], 2 µM (active). Further, the results for the activity change, negative = inhibition in assay [2], in assay [4] and in [13] were -6.64% (inactive), 0.549% (inactive) and 6.38% (inactive), respectively. The activity, negative = inhibition in [5] was -5.87% (inactive). In assay [8], the result was inactive. Moreover, the Potency result in assay [9], in assay [11], in assay [14], in assay [15], in assay [16] and in assay [17] was “inactive” each time. Moreover, the Potency entry in assay [18] is “inactive”. Further, the activation in assay [12] is 4.46% (inactive). The max response in assay [13] (setting [19]) was 0.495%; in [13] (setting [20]), 15.9%.

Consider `O=c1c(-c2ccc(F)c(F)c2)nc2cncnc2n1C1CC1`, for which the Potency in assay [1] was > 11.4 µM (inactive); in [3] it was 0.1 µM (active); in [6], > 9.22 µM (inactive); in [7], > 46 µM (inactive). The activity change, negative = inhibition in [2] is 3.77% (inactive); in assay [4] it was 7.2% (inactive); in assay [13] it was 8.82% (inactive). The activity, negative = inhibition in [5] is -6.38% (inactive). Further, the outcome in [8] was inactive. For the same compound, the Potency entry in [9], in [11], in [14], in assay [15], in assay [16] and in [17] was “inactive” throughout. Further, the Potency entry in assay [18] is “inactive”. For the same compound, the max response in [13] (setting [19]) came out at 20.3%; in [13] (setting [20]) it was 27.4%.

Take `N#CCCn1c(=O)c(-c2cccc(C#N)c2)nc2cnc(N3CCOCC3)nc21`: the Potency was > 11.4 µM (inactive) in assay [1], 15.8 µM (active) in assay [3], > 9.22 µM (inactive) in assay [6] and > 46 µM (inactive) in assay [7]. The activity change, negative = inhibition in assay [2] was 2.97% (inactive); in [4] it was 6.22% (inactive); in assay [13] it was -2% (inactive). In addition, the activity, negative = inhibition in [5] was 11.4% (inactive). Moreover, in assay [8], the result was inactive. In addition, the Potency result in [9], in assay [11], in [14], in [15], in assay [16] and in assay [17] was “inactive” throughout. For the same compound, the Potency result in [18] was “inactive”. The max response in assay [13] (setting [19]) was 13.8%; in [13] (setting [20]), 7.79%.
